Z-score, composite z-score and outcome data for seven compounds are collected here from PubChem BioAssay.

Structures are written as SMILES. For some of these results: Potency and affinity values are given separately. Activity calls are given as the source filed them. Unless noted, the rule behind the calls is not given here.

The nature of assay [1]: HepG2 liver cancer cell viability effects, profiling panel, resazurin fluorescence, 24 h, PK04 Diversity Set (AID 1172). To be noted: higher = more signal. On the technique in general: Alamar Blue is a resazurin reagent that responds to reducing activity.
A short description of assay [2]: basal S. cerevisiae growth modulation, no modifier, primary screen, OD600, strain BY4716, 24 h, basal condition (AID 1173). To be noted: OD600, 24 h, higher = more signal, called active from +8 up or from −8 down.
A short description of assay [3]: MM1S myeloma cell viability, profiling panel, resazurin fluorescence, basal, 24 h, PK04 Diversity Set (AID 1174).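 Note: MM1S multiple myeloma cell line.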 To be noted: higher = more signal, called active from +8 up or from −8 down.
The target of assay [4] is Dihydroorotate dehydrogenase (quinone), mitochondrial (Plasmodium falciparum (isolate 3D7)) (UniProt Q08210). The assay can be described thus: PfDHODH enzyme inhibitors, primary screen, biochemical, C-terminal His tag, absorbance 600 nm (AID 1175).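 Note: recombinant parasite enzyme with a five histidine tag at its C terminus.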 To be noted: DCIP absorbance 600 nm, higher = more signal, called active from +8 up or from −8 down.
Assay [5] in a line: P. aeruginosa biofilm formation inhibitors, primary screen, strain PAO1, LB-PBS medium, absorbance 600 nm (AID 1176). The settings on record: P. aeruginosa PAO1 growth/biofilm, A600, 12 h; higher = more signal.
Assay [6] is described as follows: S. cerevisiae RM11-1a growth modifiers, primary screen, strain RM11-1a, OD600, basal, 24 h (AID 1177).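 Note: cultures grown under basal conditions with no added stressor.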 The settings on record: OD600, 24 h, higher = more signal, called active from +8 up or from −8 down.
Assay [7] is described as follows: E. coli acrAB mutant growth effects, primary screen, E. coli filamentation inducers, strain DRC39, OD650, 24 h (AID 1178).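 Note: growth measured as culture turbidity by optical density at 650 nm.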 The settings on record: higher = more signal, called active from +8 up or from −8 down.
A short description of assay [8]: E. coli acrAB mutant growth effects, primary screen, E. coli filamentation inducers, strain DRC39, OD650, 48 h (AID 1179).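 Note: screen aims at cell division blockers that make cells filament.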 To be noted: E. coli DRC39 delta-acrAB growth, higher = more signal, called active from +8 up or from −8 down.
The nature of assay [9]: RPMI8226 myeloma cell viability, profiling panel, resazurin fluorescence, basal, 24 h, PK04 Diversity Set (AID 1180).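 Note: RPMI8826 multiple myeloma cell line at 5000 cells per well.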 To be noted: higher = more signal.
Assay [10] deals with E3 ubiquitin-protein ligase XIAP (Homo sapiens) (UniProt P98170). As to the kind of experiment: XIAP binders, primary screen, biophysical, small-molecule microarray, fluorescence 635 nm (AID 1181).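 Note: score merges 667 nm emission and signal to noise over triplicate slides.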 To be noted: small-molecule microarray binding, higher = more signal.
For assay [11], the system named is XIP peptide (Xip251-270) binding. As to the kind of experiment: small-molecule binders of XIP peptide, primary screen, biochemical, small-molecule microarray, fluorescence 635/667 nm, 0.1 µg/mL protein (AID 1182). To be noted: fluorescent protein binding, 635 nm, higher = more signal, called active from +8 up or from −8 down.
The test system of another assay is XIP peptide (Xip251-270). The assay can be described thus: small-molecule binders of XIP peptide, primary screen, biochemical, small-molecule microarray, fluorescence 635/667 nm, 0.5 µg/mL protein (AID 1183). To be noted: small-molecule microarray binding, fluorescence 635 nm; higher = more signal.
Assay [12] can be described thus: Plasmodium falciparum growth inhibition, primary screen, strain 3D7, DAPI fluorescence, 100 nL (AID 1184).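 Note: parasites grown inside human red blood cells in medium with human serum.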 The settings on record: P. falciparum 3D7 growth, 3 d, higher = more signal.
Assay [13] concerns the target Homeobox protein Hox-A13 (Mus musculus) (UniProt Q62424). As to the kind of experiment: inhibitors of HoxA13-DNA binding, primary screen, biochemical, fluorescence polarization, labeled oligonucleotide (AID 1185). To be noted: 15 min, higher = more signal, called active from +8 up or from −8 down. In general terms: In fluorescence polarisation assays a small probe gives low polarisation when free and higher when bound to something large.

Assay [14] in a line: inhibitors of hydroxyurea-induced Chk1 phosphorylation, primary screen, imaging, HeLa, phospho-Chk1 antibody, percent positive cells (AID 1186). To be noted: hydroxyurea-induced phospho-Chk1 immunofluorescence imaging, higher = more signal.
Assay [15] can be described thus: inhibitors of hydroxyurea-induced Chk1 phosphorylation, primary screen, imaging, HeLa, phospho-Chk1 nuclear intensity (AID 1187). To be noted: hydroxyurea-induced phospho-Chk1 immunofluorescence imaging, higher = more signal.
A short description of assay [16]: inducers of Cryptococcus neoformans cell lysis, dose response, AK release luminescence, cherry-picks (AID 687000;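 active = fitted dose curve reaches 40% lysis signal rise at or below the highest valid concentration tested for that sample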;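 note: luminescent detection of adenylate kinase leaking from lysed yeast; 0% = median neutral control signal and 100% = double that signal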). To be noted: C. neoformans lysis, adenylate kinase release luminescence, 4 h, 100% = twice the neutral-control signal; series mostly up to 15 µM.
The nature of assay [17]: HepG2 cell cytotoxicity, dose response, cytotoxicity control, cherry-picks, set 2 (AID 687002;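 active = a dose-response fit showing signal loss, with half-maximal concentration no higher than twice the top tested dose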). The settings on record: HepG2 viability, ATP luminescence (CellTiter-Glo), 48 h; series mostly up to 26 µM. In general terms: ATP-based viability assays read luminescence as a measure of living cells.
A short description of assay [18]: HeLa cell cytotoxicity, dose response, cytotoxicity control, ATP luminescence, cherry-pick samples (AID 687004;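 active = a fitted half-maximal concentration no higher than twice the top valid tested dose, with signal falling as cells die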;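 note: 0% = neutral control median and -100% = staurosporine 10 µM control median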). The settings on record: HeLa viability, ATP luminescence (CellTiter-Glo), 48 h; series mostly up to 26 µM.

E3 ubiquitin-protein ligase XIAP (Homo sapiens), sequence (P98170 whole entry, looked up): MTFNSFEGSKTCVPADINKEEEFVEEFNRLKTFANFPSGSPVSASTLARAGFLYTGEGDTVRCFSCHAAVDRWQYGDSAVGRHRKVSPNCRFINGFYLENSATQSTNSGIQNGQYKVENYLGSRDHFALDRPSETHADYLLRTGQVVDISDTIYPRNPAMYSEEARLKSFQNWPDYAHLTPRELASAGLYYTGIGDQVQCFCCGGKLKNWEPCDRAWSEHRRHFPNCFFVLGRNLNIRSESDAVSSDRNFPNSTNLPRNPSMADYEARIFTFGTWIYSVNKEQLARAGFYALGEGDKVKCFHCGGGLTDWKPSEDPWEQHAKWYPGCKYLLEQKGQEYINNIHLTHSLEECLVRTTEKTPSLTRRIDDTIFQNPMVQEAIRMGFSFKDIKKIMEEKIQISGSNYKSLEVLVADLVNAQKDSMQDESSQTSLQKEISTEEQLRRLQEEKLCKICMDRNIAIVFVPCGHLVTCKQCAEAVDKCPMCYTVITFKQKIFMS
Dihydroorotate dehydrogenase (quinone), mitochondrial (Plasmodium falciparum (isolate 3D7)), sequence (Q08210 whole entry, looked up): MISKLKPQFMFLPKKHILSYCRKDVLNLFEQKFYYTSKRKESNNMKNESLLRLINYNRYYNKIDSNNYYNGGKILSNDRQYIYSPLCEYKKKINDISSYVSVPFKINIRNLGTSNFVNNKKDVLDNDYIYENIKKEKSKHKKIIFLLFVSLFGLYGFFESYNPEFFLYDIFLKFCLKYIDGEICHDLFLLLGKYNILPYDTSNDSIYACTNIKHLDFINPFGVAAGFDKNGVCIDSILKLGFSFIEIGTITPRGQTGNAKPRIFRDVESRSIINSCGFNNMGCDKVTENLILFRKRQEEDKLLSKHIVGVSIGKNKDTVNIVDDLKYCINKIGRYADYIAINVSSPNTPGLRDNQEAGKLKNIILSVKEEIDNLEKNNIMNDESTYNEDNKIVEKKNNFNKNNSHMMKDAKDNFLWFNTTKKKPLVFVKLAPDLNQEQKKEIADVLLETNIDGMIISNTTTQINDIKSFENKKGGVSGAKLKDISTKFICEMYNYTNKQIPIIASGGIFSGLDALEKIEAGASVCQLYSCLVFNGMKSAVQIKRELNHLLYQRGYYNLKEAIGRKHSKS
Homeobox protein Hox-A13 (Mus musculus), sequence (Q62424 whole entry, looked up): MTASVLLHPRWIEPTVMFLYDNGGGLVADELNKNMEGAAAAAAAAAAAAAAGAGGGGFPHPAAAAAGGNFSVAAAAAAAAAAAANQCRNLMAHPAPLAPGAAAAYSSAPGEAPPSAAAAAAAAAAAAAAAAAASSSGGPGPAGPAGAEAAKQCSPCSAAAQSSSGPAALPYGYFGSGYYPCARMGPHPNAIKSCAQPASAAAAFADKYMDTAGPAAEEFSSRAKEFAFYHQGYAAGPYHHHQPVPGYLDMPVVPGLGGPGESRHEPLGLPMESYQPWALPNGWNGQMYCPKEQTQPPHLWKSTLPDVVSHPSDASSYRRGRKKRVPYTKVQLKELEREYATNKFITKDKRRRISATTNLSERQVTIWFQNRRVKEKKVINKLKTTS

On to `COCCOC(=O)N1C(=O)[C@@]2(c3cc(C#CCC(C(=O)OC)C(=O)OC)ccc31)[C@H](c1ccccc1OCCO)N1[C@H](c3ccccc3)[C@H](c3ccccc3)OC(=O)[C@H]1[C@@H]2C(=O)N1CCCCCCC1`, for which the z-score is 1.16 in [1]; 1.29 (inactive) in assay [2]; 0.883 (inactive) in assay [3]; 1.48 (inactive) in [5]; 2.14 (inactive) in assay [6]; 0.189 (inactive) in assay [7]. Besides, the z-score in [8] is 0.364 (inactive); in [9], 1.58; in assay [12], -1.97; in [13] it was 2.94 (inactive); in assay [14], -0.304 (inactive); in [15], -0.309 (inactive). For the same compound, the composite z-score is 0.243 (inactive) in assay [4], 0.361 in assay [10], 0.856 (inactive) in assay [11] and 0.597 in the assay with XIP peptide (Xip251-270).
`Cc1cc(C)c(C(O)C2C=CC3C(=O)N(C)C(=O)C3N2N2CCCCC2)c(C)c1` (stereo not given): the z-score in assay [1] was 0.0632; in [2] it was 0.361 (inactive); in [3], -1.09 (inactive); in assay [5], 0.875 (inactive); in [6] it was -0.136 (inactive); in assay [7] it was -0.894 (inactive). Besides, the z-score in assay [8] was -0.435 (inactive); in assay [9], -1.02; in [12] it was 1.09; in assay [13], -3.3 (inactive); in [14], -0.514 (inactive); in assay [15], -0.224 (inactive). For the same compound, the composite z-score in [4] is -0.416 (inactive); in assay [10] it was 0.305; in assay [11] it was 0.0255 (inactive); with XIP peptide (Xip251-270) it was 0.849.
`CCCC=C(CCC)[C@@H](NS(=O)(=O)c1cccc(C(F)(F)F)c1)c1ccc(C(=O)OC)cc1`: the z-score in [1] was 1.18; in assay [2], 0.661 (inactive); in [3], 0.179 (inactive); in [5], -0.94 (inactive); in assay [6] it was -0.279 (inactive); in assay [7] it was -0.0305 (inactive). Besides, the z-score in assay [8] was -0.0262 (inactive); in assay [9], -0.16; in assay [12] it was 0.551; in [13], -1.64 (inactive); in assay [14] it was 0.0948 (inactive); in assay [15], -0.275 (inactive). Besides, the composite z-score in assay [4] was -0.237 (inactive); in assay [10] it was 0.0506; in assay [11], 0.0637 (inactive); in the assay with XIP peptide (Xip251-270), 0.377.
Take `CC(C)(C)OC(=O)CC[C@]1(C(=O)N2CCCCC2)N=C(c2ccc(OCCCO)cc2)O[C@H]1c1ccccc1`: the z-score is -0.302 in [1]; -1.05 (inactive) in assay [2]; -1.37 (inactive) in assay [3]; 0.0937 (inactive) in assay [5]; -0.374 (inactive) in assay [6]; 0.627 (inactive) in assay [7]. For the same compound, the z-score in assay [8] was 0.837 (inactive); in [9], -0.128; in assay [12] it was -2.31; in [13], -4.83 (inactive); in assay [14], -0.478 (inactive); in assay [15], -0.787 (inactive). Also, the composite z-score in assay [4] was -0.892 (inactive); in [10], 0.354; in [11] it was 1.24 (inactive); with XIP peptide (Xip251-270), 0.814.
Turning to `COc1cc(CO)cc(I)c1O[C@H]1C=C(C(=O)NCCO)C[C@@H](N(CC2CCCCC2)C(=O)c2cc3ccccc3oc2=O)[C@@H]1O`, the z-score in assay [1] is 0.479; in assay [2], -0.514 (inactive); in [3], 0.308 (inactive); in [5] it was 0.343 (inactive); in assay [6], 0.372 (inactive); in assay [7] it was 0.663 (inactive). For the same compound, the z-score was 0.283 (inactive) in assay [8]; 0.393 in [9]; 1.04 in assay [12]; -6.1 (inactive) in [13]; 0.113 (inactive) in assay [14]; 0.194 (inactive) in assay [15]. Besides, the composite z-score in [4] was -0.23 (inactive); in assay [10], -0.12; in assay [11], 0.193 (inactive); in the assay on XIP peptide (Xip251-270) it was 0.24. For the same compound, the call in [16], in [17] and in [18] was inactive.
As for `N#Cc1ccc(NN2C(C(O)c3ccc(I)cc3)C=CC3C(=O)N(c4ccccc4)C(=O)C32)cc1` (stereo not given), the z-score in [1] is -1.59; in assay [2] it was 0.179 (inactive); in [3], -1.34 (inactive); in assay [5], 0.944 (inactive); in [6], 0.62 (inactive); in assay [7] it was -0.904 (inactive). The z-score in assay [8] is -0.397 (inactive); in assay [9], -0.328; in [12], 0.175; in [13], -1.01 (inactive); in [14], -0.308 (inactive); in assay [15] it was 0.145 (inactive). The composite z-score in assay [4] was -0.165 (inactive); in assay [10], -0.256; in [11], 0.816 (inactive); in the assay on XIP peptide (Xip251-270) it was 0.464.
On to `COC(=O)[C@@]1(Cc2ccccc2N=[N+]=[N-])N=C(c2ccc(OCCCO)cc2)O[C@H]1c1ccccc1CN=[N+]=[N-]`, for which the z-score in assay [1] was -4.57; in assay [2] it was 1.16 (inactive); in assay [3], -8.21 (active); in assay [5], 0.383 (inactive); in assay [6], 0.992 (inactive); in assay [7], 0.23 (inactive). The z-score is 0.887 (inactive) in [8]; -7 in assay [9]; -2.29 in assay [12]; 1.05 (inactive) in assay [13]; -0.352 (inactive) in [14]; -0.735 (inactive) in assay [15]. Also, the composite z-score is 0.648 (inactive) in [4], 0.264 in assay [10], 0.367 (inactive) in [11] and 0.82 with XIP peptide (Xip251-270).
